# Assay outcomes as filed in PubChem BioAssay.
# Compounds with a hit are over-represented: about 9.3% of the library has one in this group of screens.
# VACV mCherry inh – vaccinia inhibition (mCherry reporter); Vaccinia virus mCherry reporter infection, fluorescence; AID 720579; hit rate 0.63% among 310,000; Potency, µM (doses to about 36.5 µM), for inactives: at the top dose activity change, negative = inhibition, usual class: inhibitors; calls by dose curve; tested in A549 cells; note: potency is the fitted concentration of half-maximal effect; nearly all actives have a fitted effect of over 35% in size
# HCMV inh – inhibitors of human cytomegalovirus; hit rate 4.5% among 410,000; activity change, negative = inhibition, % at 57.5 µM; AID 1259415; HFF cells, HCMV-luciferase reporter, 72 h; hits give low values; in the data active = activity change below about -60%; inconclusive = no clear call, values can overlap the other calls; inactive = above about -39%
#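 Cell-based, HFFs, 1000 cells/well, 16 h 37C; cpds in DMSO + HCMV-luc, MOI 1 PFU/cell; 72 h 37C; OneGlo luminescence after 5 min RT; norm. to buffer vs Salinomycin 10uM.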
# HCV inh – HCV inhibition; AID 651820; hit rate 3.4% among 340,000; Huh7.5.1 HCVcc-Cre infection, luciferase reporter, 44 h; Potency, µM (series often up to 41.8 µM), inactives show at the highest dose activity change, negative = inhibition, actives largely listed as inhibitors; note: potency is the fitted concentration of half-maximal effect
#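 Antiviral activity was scored by luciferase reporter output from cells infected with HCVcc-Cre (~0.5 moi) in presence of compound, 44 h infection period, cells seeded 1,000/well 4 h prior.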
# Sm TGR block – inhibitors of Schistosoma mansoni thioredoxin glutathione reductase; Q962Y6; purified TGR, DTNB reduction, TNB absorbance 405 nm; Potency, µM (doses to about 114 µM), for the others: top-dose activity change, negative = inhibition, most hits filed as inhibitors; hit rate 3% among 360,000; note: potency is the fitted concentration of half-maximal effect; nearly all actives have a fitted effect of over 60% in size
#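 First, TGR (20 nM dispensed) and NADPH were mixed with compound. Second, a 15 min room-temperature incubation followed. Third, further NADPH and then DTNB were added to start the reaction. Finally, TNB absorbance was monitored kinetically.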
# FMDV antiviral – antivirals against foot and mouth disease virus; AID 1159524; Potency, µM (top dose mostly 57.9 µM), for inactives: at the top dose activity change, negative = inhibition, usual class: inhibitors; hit rate 1.2% among 410,000; FMDV antiviral cell-based qHTS; calls by dose curve; tested in HEK293T cells; note: read-out not given here; potency is the fitted concentration of half-maximal effect; nearly all actives have a fitted effect of over 45% in size
# VACV Venus inh – vaccinia inhibition (Venus reporter); Vaccinia virus Venus reporter expression, fluorescence; Potency, µM (highest dose often 36.5 µM), inactives show top-dose activity change, negative = inhibition, actives largely listed as inhibitors; hit rate 0.46% among 330,000; calls by dose curve; tested in A549 cells; note: potency is the fitted concentration of half-maximal effect; nearly all actives have a fitted effect of over 30% in size
# * = called active by the depositor; i = inactive; ? = inconclusive; nt = not tested or not shown; ! = a repeat was not active; [ ] = another dose, or the depositor's remark. Unless noted, calls come from the whole dose curve; as a rule, active = well fitted curve in the direction sought with a large enough effect; inconclusive = small, poorly fitted or top-dose-only effect, or another doubt; inactive = no such curve, though single readings can be large; an effect the other way counts as inactive or inconclusive. % is set by controls: 0 for no effect and ±100 for the full control effect.
SMILES,VACV mCherry inh,HCMV inh,HCV inh,Sm TGR block,FMDV antiviral,VACV Venus inh
OC(Cn1cnnc1)c1ccccc1 (stereo unspecified),-1.2%,11.3,-1.1%,0.0%,-0.4%,5.1%
COc1cc(-c2nc3cnccn3c2Nc2ccc(C)cc2)ccc1O,?,84.3,?,25.5%,-15.8%,-16.3%
CCOC(=O)c1ccc2c(c1)n(CC)c(/C=C/N(C)c1ccccc1)[n+]2CC,-12.5%,-99.9*,?,-1.3%,?,-15.1%
Cc1ccc(NC(=O)COC(=O)c2cccc3c2C(=O)c2ccccc2C3=O)c(C)c1,-13.9%,-66.9*,?,6.5%,-3.9%,-6.5%
Cc1ccc(-c2csc3nc4cc(C(=O)NC5CCC(O)CC5)ccc4c(=O)n23)cc1 (stereo unspecified),-10.8%,-17.2,?,-2.5%,-24.7%,-22.0%
COc1ccc([N+](=O)[O-])cc1NC(=O)C1(c2ccc(OC)c(OC)c2)CCOCC1,-7.1%,42.4,-13.0%,0.0%,-18.7%,-3.7%
O=C(CN1C(=O)CCC1=O)c1ccc(-c2ccccc2)cc1,i,-28.1,28.5%,-1.1%,22.1%,-9.9%
Cc1ccc(S(=O)(=O)C[C@@H]2OC[C@H](C)N2S(=O)(=O)c2ccc(C)cc2)cc1,?,10.9,nt,nt,2.4%,-22.2%
CC(C)CCn1cnc2c(cnn2-c2ccc(F)cc2)c1=O,nt,22.6,10µM*,6.0%,10.6%,-9.4%
Cc1ccc(-c2cc(=O)c3ccccc3[nH]2)cc1,i,9.5,?,0.5%,38.8%,?
CCC(=O)Nc1ccc2nc(SCCOc3cccc(C)c3)sc2c1,-4.5%,-63.5*,nt,7.1%,-25.4%,-11.7%
O=C(NCCc1csc(-c2ccc(F)cc2)n1)c1cccc(F)c1,-24.8%,-38.0,nt,7.3%,?,-14.8%
CCOC(=O)C1CCCN(C(=O)c2ccc3c(c2)sc2nc(-c4cccc(OC)c4)cn23)C1 (stereo unspecified),-3.2%,nt,nt,-11.0%,31.6µM*,-7.5%
Brc1ccc(CN2CCCc3nc(-c4ccccc4)ccc32)cc1,nt,-80.7*,nt,nt,nt,nt
Cc1ccc(C(=O)OCC(=O)NC(=O)NCc2ccccc2)cc1C,nt,-2.5,7.5%,-0.1%,-6.8%,nt
O=C(COC(=O)CCc1c[nH]c(=O)[nH]1)Nc1ccccc1,nt,19.9,-3.8%,39.8µM*,-3.1%,nt
Cc1ccc(S(=O)(=O)NCCOCCNS(=O)(=O)c2ccc(C)cc2)cc1,nt,-11.7,-6.0%,1.7%,6.4%,nt
Cc1noc(/C=C/c2cccs2)c1S(=O)(=O)N1CCC(C(=O)NCCCN2CCC(C)CC2)CC1,nt,-2.3,11.2µM*,1.8%,-12.7%,nt
CCN(CC)C1CCN(C(=O)c2cc(COc3ccc(-n4cncn4)cc3)on2)C1 (stereo unspecified),-2.9%,2.2,26.9%,2.6%,-18.6%,-13.6%
CC1CN(Cc2nc3c(c(=O)[nH]c(=O)n3C)n2CC(N)=O)CC(C)O1 (stereo unspecified),-11.8%,26.1,-23.9%,0.0%,-12.0%,-2.1%
CCC(CC)C(=O)N(C)c1c(C)nc2c(OCCOc3ccc(F)cc3)cccn12,-3.5%,-92.1*,nt,nt,?,-20.8%
CCN1C=C(Cc2cccs2)C2=C(C1)C(c1cccs1)C(C#N)=C(N)O2 (stereo unspecified),i,-35.6,?,22.4µM*,20µM*,-14.5%
CCc1ccc(NC(=O)c2ccc3nc(C(C)C)oc3c2)cc1,-16.1%,104.2,nt,0.0%,32.1%,-19.6%
COc1ccc(C(=O)c2cc(C(C)=O)c(Nc3ccccc3)s2)cc1,-9.4%,-34.0,3.16µM*,-0.4%,0.0%,?
O=C(Nc1ccccc1C(=O)NCc1ccco1)Nc1cccc2ccccc12,-14.4%,?,11.2µM*,-17.6%,-11.9%,?
SMILES,VACV mCherry inh,HCMV inh,HCV inh,Sm TGR block,FMDV antiviral,VACV Venus inh
COc1cccc(NS(=O)(=O)NC(=O)c2c[nH]c3ccccc23)c1,nt,-25.5,-1.3%,0.4%,4.2%,nt
CCCCCCc1cc2cc(S(=O)(=O)c3ccc(C)cc3)c(=O)oc2cc1O,12.8%,25.0,10.7%,-12.5%,-21.9%,-20.8%
CCCCN(CC)Cc1ccc(CNC(=O)Nc2ccc(F)cc2)o1,nt,4.6,11.2µM*,0.9%,-25.0%,nt
COc1ccc(/C=N\NC(=O)c2ccccc2Br)cc1COc1ccccc1,nt,?,14.1µM*,-15.7%,?,nt
C[n+]1c(-c2ccccc2)cc2c(=Cc3ccccc3)c3ccccc3n21,i,-98.7*,?,nt,3.55µM*,152.2%
CC(=O)NC(CCS(C)(=O)=O)C(=O)Nc1cccc(C(C)=O)c1 (stereo unspecified),-13.1%,0.5,16.0%,44.7µM*,14.4%,-5.5%
O=C(/C=C/c1ccco1)N(Cc1cccc(Br)c1)C1CCS(=O)(=O)C1 (stereo unspecified),-13.3%,4.5,6.6%,3.16µM*,-15.7%,1.4%
O=C(CCC(=O)OCC(=O)c1ccc([N+](=O)[O-])cc1)NC1CCCCC1,i,-37.9,3.8%,-13.7%,2.1%,-1.5%
Cc1ccc(NC(=O)CSC2=C(C#N)C(c3ccc4c(c3)OCO4)C3=C(CCCC3=O)N2)c(C)c1 (stereo unspecified),nt,-64.6*,-23.1%,-25.2%,-17.7%,nt
O=C(Nc1ccc(Cl)cc1)c1ccc(OCC2CCCO2)cc1 (stereo unspecified),-23.1%,-25.3,-29.5%,-4.1%,7.4%,-12.5%
O=C(NNC(=O)c1ccccc1OCc1ccccc1)c1ccccc1F,i,132.3,-25.9%,-3.0%,16.4%,4.2%
C[n+]1c2n(c3ccccc31)N=C(c1ccc(Br)cc1)CS2,nt,-1.9,?,-4.9%,?,nt
COc1cc(C2C3=C(CCCC3=O)Nc3c2c(C)nn3-c2cccc(C)c2)cc(OC)c1O (stereo unspecified),?,5.9,-7.9%,39.8µM*,11.5%,-7.4%
CC1=CC(C)C2C(=O)N(c3ccccc3)C(=O)C2C1 (stereo unspecified),-9.3%,-31.0,12.7%,-11.2%,nt,-9.2%
Cn1c(SCc2cccnc2)nnc1-c1c[nH]c2ccccc12,-2.3%,14.0,-5.4%,4.4%,24.5%,-2.0%
Cc1ccc(OCC(=O)N(Cc2ccc(N(C)C)cc2)C2CCS(=O)(=O)C2)cc1C (stereo unspecified),-16.7%,-3.6,-5.0%,-2.3%,-10.4%,-11.5%
CC(C)OC(=O)CN1C(=O)S/C(=C/c2ccc(N3CCCCC3)o2)C1=O,-8.5%,-30.0,?,6.31µM*,nt,117.2%
C(=N\Nc1nc(N2CCCC2)nc(N2CCCC2)n1)/c1cccnc1,i,8.2,23.8%,0.1%,-10.6%,8.1%
C(=C\c1ccco1)/c1ccc2ccccc2n1,i[7.34 µM],190.6,2.8%,7.94µM*,-68.8%,9.3%[7.34 µM]
CCCn1c(=O)c2sccc2n2c(CCCC(=O)N3CCN(c4cccc(C)c4C)CC3)nnc12,-26.1%,-16.7,nt,-2.6%,15.8µM*,-21.6%
